Sampled rows, rich in hits. Any-hit rate of the full collection: about 3.9%.
NSD2 inh: NSD2 (human) methyltransferase inhibition | NSD2 peptide methylation, AlphaScreen, 120 min | inhibition, % at 12.5 µM | 310,000 compounds, 0.54% hits | AID 743445; in the data active = inhibition above about 50%
Casp6 inh: inhibitors of human caspase-6 | inhibition, % at 12.5 µM | 350,000 compounds, 0.53% hits | purified caspase-6, Z-VEID-R110 cleavage fluorescence | AID 686996;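 active = mean inhibition across replicates at least about 35%, with every replicate also reaching that limit, limit read from the data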
Target sequence (P55212 24-179 limits assumed): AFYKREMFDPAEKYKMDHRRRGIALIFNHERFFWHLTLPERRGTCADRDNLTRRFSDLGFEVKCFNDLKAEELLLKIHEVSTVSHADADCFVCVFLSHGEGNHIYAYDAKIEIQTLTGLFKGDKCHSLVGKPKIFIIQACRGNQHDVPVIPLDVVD
Target sequence (P55212 194-293 limits assumed): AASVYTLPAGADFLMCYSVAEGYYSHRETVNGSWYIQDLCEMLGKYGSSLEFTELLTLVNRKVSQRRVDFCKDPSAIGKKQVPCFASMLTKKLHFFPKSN
CDK5 inh: CDK5/p35 (human) kinase inhibition. 330,000 compounds, 0.01% hits. AID 488839. Q00535+Q15078. Recombinant CDK5/p35, ADP-Glo luminescence, 60 min. inhibition, % at 10 µM;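 active = highest replicate inhibition of at least 50% and at least 75% of replicates reaching 50%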
N-glyco inh: N-linked glycosylation inhibition. D54 ERlucT glycosylation luciferase reporter, 24 h; percent of 100 nM tunicamycin response. reporter increase, % at 12.5 µM. 360,000 compounds, 0.23% hits;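 active = mean luciferase reporter signal, scaled so untreated is 0 and the glycosylation-blocking control 100, at or above a set limit in every replicate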;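 note: luciferase carries N-glycosylation sites so blocking glycosylation raises the light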
Mot1-301 SUMO: blocks SUMOylation pathway, rescuing yeast Mot1-301 growth; S. cerevisiae Mot1-301 growth rescue, ATP luminescence, 38.5C; percent above DMSO median, 100 means doubled; growth rescue, % at 18.8 µM; 320,000 compounds, 1% hits; AID 2716;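 active = every valid replicate shows activation above 250% relative to neutral control wells; inactive = the rest, any valid replicate at or below 250%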
ALR inh: inhibitors of human sulfhydryl oxidase ALR; 290,000 compounds, 3.8% hits; purified ALR, DTT oxidation, H2O2 HRP-luminol luminescence; inhibition, % (test concentration not listed);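 active = mean replicate inhibition above about 79%, with every replicate also reaching it, limit read from the data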
Target sequence (P55789 whole entry, looked up): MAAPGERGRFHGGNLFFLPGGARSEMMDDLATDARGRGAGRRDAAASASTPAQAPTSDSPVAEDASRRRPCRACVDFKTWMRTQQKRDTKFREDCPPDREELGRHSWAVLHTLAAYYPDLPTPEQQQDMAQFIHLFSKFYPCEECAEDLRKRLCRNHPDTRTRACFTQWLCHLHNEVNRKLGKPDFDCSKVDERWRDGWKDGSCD
Large screens that a line does not name were inactive; ! = not active in a repeat.

CC(=O)N1[C@@H]2c3ccc(C4=CCCC4)c(=O)n3C[C@H]1[C@H](CO)[C@H]2C(=O)NCc1ccccc1	none (no result: NSD2 inh, CDK5 inh, N-glyco inh, Mot1-301 SUMO, ALR inh)
COc1ccc(NC2CCCN(C(=O)c3cn(C)c4ccccc34)C2)cc1 (configuration not stated)	ALR inh 99.3
CCCc1cn(S(=O)(=O)c2ccc(OC)cc2OC)nc1N	ALR inh 98.0
N#CCc1ccc(Oc2ncccn2)cc1	Mot1-301 SUMO 356
CC(OC(=O)c1cc(O)c2ccccc2c1O)C(=O)Nc1ccc(C(N)=O)cc1 (configuration not stated)	Casp6 inh 83 (no result: NSD2 inh)
CC1CCN(C(=O)COC(=O)c2ccc(Cl)nc2)CC1	none
Cc1ccc(Sc2ccc(NC(=O)CCl)cc2)cc1C	ALR inh 98 (no result: Casp6 inh)
O=C(/C(=N/N=C/c1ccc(O)c(O)c1)c1ccccc1)c1ccccc1	Casp6 inh 44 (no result: ALR inh)
O=C(OCc1ccccc1)N1CCCC2CC1c1ccccc12 (configuration not stated)	Casp6 inh 54 (no result: NSD2 inh, CDK5 inh, Mot1-301 SUMO, ALR inh)
O=C(NNS(=O)(=O)c1ccc([N+](=O)[O-])cc1)c1ccccc1	none (no result: Mot1-301 SUMO, ALR inh)
CSCc1ccc(C(=O)N2CCCC(Nc3ccc4c(c3)OCCO4)C2)o1 (configuration not stated)	ALR inh 99
CCOc1ccccc1N1C(=O)CC(Nc2ccc(N3CCOCC3)cc2)C1=O (configuration not stated)	ALR inh 98
Cc1ccccc1NC(=O)C(NC1CCCCC1)C(C)C (configuration not stated)	ALR inh 98.5
CCN(CC)c1ccc2c(-c3ccc(S(=O)(=O)O)cc3S(=O)(=O)[O-])c3ccc(=[N+](CC)CC)cc-3oc2c1	NSD2 inh 61
O=C(Nc1c(F)cc(F)cc1Br)c1cc(-c2ccccc2)on1	none (no result: ALR inh)
CN1c2ccc(-c3ccccc3F)cc2[C@H]2[C@H](CCN2S(=O)(=O)c2ccccc2)[C@@H]1CO	none (no result: NSD2 inh, CDK5 inh, N-glyco inh, Mot1-301 SUMO, ALR inh)
COc1ccc(S(=O)(=O)Nc2ccc3c(c2)CC(=O)N([C@@H](C)CO)C[C@@H](C)[C@@H](CN(C)S(=O)(=O)c2cccs2)O3)cc1	none (no result: NSD2 inh, CDK5 inh, N-glyco inh, Mot1-301 SUMO, ALR inh)
O=c1[nH]c(=O)c2nnc(N/N=C\c3ccc(O)cc3)nc2[nH]1	ALR inh 99
O=c1cc(O)nc(-c2ccc(Cl)cc2)s1	ALR inh 93.5
C[C@@H]1CN([C@H](C)CO)C(=O)Cc2cc(NC(=O)Cc3ccccc3)ccc2O[C@H]1CN(C)C(=O)Nc1ccc(F)cc1	none (no result: NSD2 inh, CDK5 inh, N-glyco inh, Mot1-301 SUMO, ALR inh)
CCOc1ccccc1NC(=O)CSc1nc(=O)n(Cc2ccncc2)c2c1CCC2	none (no result: ALR inh)
Cc1cccc(C(=O)Nc2onc(C)c2C#N)c1	ALR inh 96.4 (no result: Casp6 inh)
O=C(Nc1ccccc1C(=O)O)c1cccc(NS(=O)(=O)c2ccc(Br)cc2)c1	none
Oc1ccc(/C=N/N(c2ccccc2)c2ccccc2)cc1O	ALR inh 99
C[C@@H]1CN([C@@H](C)CO)C(=O)c2cc(NS(C)(=O)=O)ccc2O[C@@H](C)CCCCO[C@@H]1CN(C)C	none (no result: NSD2 inh, CDK5 inh, N-glyco inh, Mot1-301 SUMO, ALR inh)
CCCNC(=O)N(C)C[C@@H]1Oc2cc(C#CC(C)(C)O)ccc2S(=O)(=O)N([C@@H](C)CO)C[C@H]1C	none (no result: NSD2 inh, CDK5 inh, N-glyco inh, Mot1-301 SUMO, ALR inh)
COc1ccc(-c2cnc3c(c2)C(=O)N([C@H](C)CO)C[C@@H](C)[C@@H](CN(C)Cc2ccccc2)O3)cc1	none (no result: NSD2 inh, CDK5 inh, N-glyco inh, Mot1-301 SUMO, ALR inh)
O=C1NC(=S)S/C1=C\c1cc(Cl)cc(Cl)c1O	none (no result: Mot1-301 SUMO, ALR inh)
CC(C)(C)C(=O)CSc1ncnc2sc3c(c12)CCC3	none
O=C1CC(c2ccccc2)CC(O)=C1C=NCC1CCCO1 (configuration not stated)	none (no result: Casp6 inh)
S=c1nc[nH]c2nc[nH]c12	N-glyco inh 247.3 (no result: NSD2 inh)
O=c1oc(-c2ccc(F)cc2)nc2ccsc12	ALR inh 83 (no result: Casp6 inh)
CCCOc1ccc(CSC2=NCCN2)cc1[N+](=O)[O-]	ALR inh 99 (no result: Casp6 inh)
N#C[C@@H]1[C@H](c2ccc(-c3cccc(F)c3)cc2)[C@H](CO)N1S(=O)(=O)c1cccc(F)c1	none (no result: NSD2 inh, CDK5 inh, N-glyco inh, Mot1-301 SUMO, ALR inh)
COc1cccc(NC(=O)CSc2nc(=O)n(CCN(C)C)c3c2CCCC3)c1	ALR inh 97 (no result: NSD2 inh)
C[C@@H]1CN([C@H](C)CO)C(=O)c2cccc(NC(=O)C3CCOCC3)c2O[C@H]1CN(C)Cc1ccc2c(c1)OCO2	none (no result: NSD2 inh, CDK5 inh, N-glyco inh, Mot1-301 SUMO, ALR inh)
Cc1ccc(C(=O)NCCc2nnc3ccc(SCC(=O)Nc4ccc(C)cc4C)nn23)cc1	none
C/C(CC(=O)Nc1ccc(N(C)C)cc1)=N\NC(=O)c1ccccc1Cl	none (no result: CDK5 inh, Mot1-301 SUMO, ALR inh)
CCN(CC)CCn1c2c(c(SCC(=O)Nc3cccc(C(C)=O)c3)nc1=O)CCCC2	none (no result: Mot1-301 SUMO, ALR inh)
COc1ccc(/C=N/NC(=O)c2cc(C3CC3)[nH]n2)cc1OC	none (no result: ALR inh)
CCCCOc1ccc(CSc2nc(C)[nH]c2[N+](=O)[O-])cc1[N+](=O)[O-]	ALR inh 99 (no result: CDK5 inh)
COc1cc(OC)c(NC2=CC(=O)C(=O)c3ccccc32)cc1Cl	none
CC(=O)Nc1cccc(NC(=O)CSc2nc(=O)n(CCN3CCOCC3)c3c2CCC3)c1	ALR inh 97.3
Cc1ccc(CCC(=O)Nc2ccc(N(C)C)cc2)o1	ALR inh 99.0 (no result: NSD2 inh)
CCNC(=O)C[C@@H]1CC[C@@H]2[C@@H](COc3ccc(NC(=O)Nc4ccc(C)cc4)cc3C(=O)N2C)O1	none (no result: NSD2 inh, CDK5 inh, N-glyco inh, Mot1-301 SUMO, ALR inh)
CCOC(=O)/C(=N\Nc1cccc(C(F)(F)F)c1)N1CCOCC1	Mot1-301 SUMO 266
COCCNC(=O)C(c1cccs1)N(Cc1ccccc1)C(=O)Cn1nnc2ccccc21 (configuration not stated)	Mot1-301 SUMO 284 (no result: Casp6 inh)
O=c1c2ccccc2c(=O)n(-c2ccccc2)n1-c1ccccc1	none (no result: Mot1-301 SUMO, ALR inh)
CCS(=O)(=O)N[C@@H]1CC[C@H](CC(=O)NC2Cc3ccccc3C2)O[C@H]1CO	none (no result: NSD2 inh, CDK5 inh, N-glyco inh, Mot1-301 SUMO, ALR inh)
C/C(=N\N(Cc1ccccc1)c1ccccc1)c1ccncc1	ALR inh 99
NC(=O)c1ccsc1NC(=O)COC(=O)c1cccnc1Cl	ALR inh 94.1
COc1ccc(N/N=C(\C#N)C(=N)N2CCOCC2)cc1	ALR inh 99
COCC(=O)Nc1ccc2c(c1)[C@H]1C[C@@H](CC(=O)NC3CCCC3)O[C@@H](CO)[C@H]1O2	none (no result: NSD2 inh, CDK5 inh, N-glyco inh, Mot1-301 SUMO, ALR inh)
COc1ccccc1C(=O)Nc1ccc2c(c1)C(=O)N(C)C[C@@H](OC)[C@@H](C)CN(C)[C@@H](C)CO2	none (no result: NSD2 inh, CDK5 inh, N-glyco inh, Mot1-301 SUMO, ALR inh)
NS(=O)(=O)OCC1CCCCC1	none (no result: NSD2 inh)
Cc1csc(SCC(=O)Nc2nccs2)n1	none
